Assay outcomes deposited in PubChem BioAssay by National Center for Advancing Translational Sciences (NCATS).
Tau FP inhib – qHTS for Inhibitors of Tau Fibril Formation, Fluorescence Polarization | Microtubule-associated protein tau (Homo sapiens), P10636 | K18 P301L tau heparin fibrillization, Alexa594 FP, 6 h | Potency, µM (titrated, usually from 57.7 µM), for the others: top-dose activity, negative = inhibition, most hits filed as inhibitors | 280,000 tested, 0.39% active; note: nearly all actives have a fitted effect of over 55% in size
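Human tau K18 […] P301L fragment, 15 uM unlabeled plus 0.24 uM Alexa 594-labeled tau (final), with compound and 20 uM heparin in 100 mM sodium acetate pH 7; 6 hr at 37 C, then Alexa 594 FP read.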
Tau fibril ThT – qHTS for Inhibitors of Tau Fibril Formation, Thioflavin T Binding. Microtubule-associated protein tau (Homo sapiens), P10636. recombinant tau K18 P301L, heparin-induced fibrillization, ThT fluorescence. Potency, µM (top dose mostly 57.4 µM), without a hit: at the highest dose activity, negative = inhibition, hits mostly inhibitors. 270,000 tested, 2.1% active. AID 1460, 2008; note: nearly all actives have a fitted effect of over 55% in size
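Tau K18 P301L fragment (15 uM unlabeled plus 0.24 uM Alexa 594-labeled) in 100 mM sodium acetate pH 7 with compound, fibrillization induced by 20 uM heparin for 6 hr at 37 C. Thioflavin T (30 uM) added, fluorescence read after 1 hr (ex 450, em 510 nm).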
HPGD block – qHTS Assay for Inhibitors of HPGD (15-Hydroxyprostaglandin Dehydrogenase). 15-hydroxyprostaglandin dehydrogenase [NAD(+)] (Homo sapiens), P15428. purified HPGD, NADH fluorescence kinetic, PGE2 substrate. Potency, µM, without a hit: top-dose activity change, negative = inhibition, hits mostly inhibitors. 150,000 tested, 4.3% active. AID 894, 2007; active = well fitted inhibition curve with a large enough effect, not every such curve was filed as active; inconclusive = small, poorly fitted or top-dose-only effect, or another doubt; inactive = no such curve, though single readings can be large or run the other way
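20 nM HPGD preincubated 15 min at room temperature with compound in 50 mM Tris-HCl pH 8, 0.01% Tween 20. Started with 1 mM NAD+ and 30 uM prostaglandin E2; NADH fluorescence (360/450 nm) read 5 times over 30-s intervals, last minus first.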
Tau fluor cs – Counterscreen qHTS for Inhibitors of Tau Fibril Formation, Fluorescence Polarization; Potency, µM (top dose mostly 57.7 µM), for the others: at the top dose activity change, negative = decrease; 280,000 tested, 0.93% active; tau K18 P301L (four-repeat tau fragment) Alexa594 fluorescence, heparin fibrillization; note: nearly all actives have a fitted effect of over 55% in size
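Human K18 P301L tau (15 uM unlabeled plus 0.24 uM Alexa 594-labeled, final) in 100 mM sodium acetate pH 7 was mixed with compound and 20 uM heparin and incubated 6 hr at 37 C.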
NPSR antag – qHTS Assay for Antagonists of the Neuropeptide S Receptor: cAMP Signal Transduction | Q6W5P4 | CHO-NPSR cells, cAMP TR-FRET, antagonist mode | Potency, µM (titrated, usually from 38.3 µM), for the others: top-dose activity change, negative = inhibition, most hits filed as inhibitors | 220,000 tested, 1% active | AID 1461, 2008; note: nearly all actives have a fitted effect of over 50% in size
ALDH1A1 block – qHTS Assay for Inhibitors of Aldehyde Dehydrogenase 1 (ALDH1A1); Purified ALDH1A1, NADH fluorescence, propionaldehyde substrate; Aldehyde dehydrogenase 1A1 (Homo sapiens), P00352; AID 1030, 2008; 220,000 tested, 7.3% active; Potency, µM (top dose mostly 75.3 µM), for inactives: at the highest dose activity, negative = inhibition, usual class: inhibitors; active = well fitted inhibition curve with a large enough effect, not every such curve was filed as active; inconclusive = small, poorly fitted or top-dose-only effect, or another doubt; inactive = no such curve, though single readings can be large or run the other way;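 note: plate controls were no enzyme wells and a reference inhibitor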
Target sequence (P00352 whole entry, looked up): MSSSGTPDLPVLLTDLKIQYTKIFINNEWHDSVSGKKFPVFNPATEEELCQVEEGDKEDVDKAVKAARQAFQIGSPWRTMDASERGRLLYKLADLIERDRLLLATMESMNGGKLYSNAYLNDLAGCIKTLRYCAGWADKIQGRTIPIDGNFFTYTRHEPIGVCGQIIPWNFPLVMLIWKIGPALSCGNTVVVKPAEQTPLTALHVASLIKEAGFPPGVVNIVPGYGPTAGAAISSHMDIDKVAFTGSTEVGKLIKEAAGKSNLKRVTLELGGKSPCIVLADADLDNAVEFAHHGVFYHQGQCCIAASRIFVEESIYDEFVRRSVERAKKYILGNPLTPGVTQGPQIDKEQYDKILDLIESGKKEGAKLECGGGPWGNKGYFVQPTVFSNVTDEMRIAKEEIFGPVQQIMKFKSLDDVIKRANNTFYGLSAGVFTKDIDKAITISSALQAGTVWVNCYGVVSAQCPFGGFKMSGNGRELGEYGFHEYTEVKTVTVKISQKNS
Active calls of the source: *; ? = inconclusive; . = not tested or not shown; ! = a repeat was not active; [ ] = another dose, or the depositor's remark. This is a sample that favours compounds with a hit; in the whole collection about 9.5% have one here. Unless noted, calls come from the whole dose curve; as a rule, active = well fitted curve in the direction sought with a large enough effect; inconclusive = small, poorly fitted or top-dose-only effect, or another doubt; inactive = no such curve, though single readings can be large; an effect the other way counts as inactive or inconclusive. Unless noted, % is set by controls: 0 for no effect and ±100 for the full control effect; potency is the fitted concentration of half-maximal effect.

SMILES	Tau FP inhib	Tau fibril ThT	HPGD block	Tau fluor cs	NPSR antag	ALDH1A1 block
CCOC(=O)c1sc(/N=C/c2c(O)n(-c3ccccc3)c(=O)[nH]c2=O)c(C#N)c1C	-14.9%	?	25.1µM*	-14.6%	14.4%[46.1 µM]	11.2µM*
Nc1ccc2c(c1)Cc1cc([N+](=O)[O-])ccc1-2	6.6%	3.16µM*	.	?	2.8%	-0.1%
Cc1ccc(S(=O)(=O)Nc2cc(C(=O)N3CCC4(CC3)OCCO4)ccc2N2CCCCC2)cc1	-0.9%	?	-25.3%	-16.7%	?	3.98µM*
O=C(c1ccc(CS(=O)(=O)c2ccccc2)o1)N1CCC2(CC1)OCCO2	-7.2%	-9.7%	-6.2%	-4.4%	27.0%[46.1 µM]	22.4µM*
Fc1ccc(NC2=NCCS2)cc1Cl	-7.1%	-8.8%	12.6µM*	-7.5%	-5.0%[46.1 µM]	7.0%
CSCC[C@H](NC(=O)[C@H](Cc1ccccc1)NC(=O)CNC(=O)CNC(=O)[C@@H](N)Cc1ccc(O)cc1)C(=O)O	-7.9%	-3.4%	.	-8.9%	.	-0.7%
O=C1NC(=O)N(c2ccccc2)C(=O)/C1=C\c1ccccc1[N+](=O)[O-]	-1.9%	?	.	-18.1%	-4.6%	.
C[C@@H]1C[C@H]2OC(=O)C3(CO3)[C@H]2[C@H](O)[C@]2(C)C(=O)C3OC3[C@@H]12 (some centres undefined)	?	?	.	-8.1%	-38.4%	.
NC(=O)c1ncn([C@@H]2O[C@H](CO)[C@@H](O)[C@H]2O)n1	-3.4%	-2.6%	-4.0%	-6.6%	8.0%	25.1µM*!
Nn1c(Cc2cccc3ccccc23)n[nH]c1=S	0.6%	-2.4%	.	-1.0%	-4.6%	22.4µM*
C[C@]12CC[C@@H]3[C@@H](CCC4=CC(=O)CC[C@@H]43)[C@@H]1CC[C@@H]2OC(=O)CCc1ccccc1	2.8%	?	-8.0%	-4.3%	.	1.5%
CC1C(=O)OC2O[C@]3(C)CC[C@H]4C(C)CCC1[C@]24OO3 (some centres undefined)	3.2%	-2.8%	-5.2%	-1.2%	.	?
Cc1cccc(CS(=O)(=O)Cc2ccc(C(=O)N3CCC4(CC3)OCCO4)o2)c1	4.5%	-4.4%	-3.2%	-1.9%	-14.9%[46.1 µM]	25.1µM*
S=C=NCc1ccccc1	0.1%	-1.0%	?	-2.5%	.	2.82µM*
COc1cc(/C=C/[N+](=O)[O-])ccc1O	0.8%	?	-24.3%	-15.4%	?	?
CN1[C@@H]2CC[C@H]1CC(OC(c1ccc(F)cc1)c1ccc(F)cc1)C2 (some centres undefined)	-14.4%	-6.3%	-9.2%	-8.3%	.	10.6%
CCc1ccc(CNC(=O)c2ccc3c(c2)N=C(C)c2cc(C)ccc2S3)cc1	?	-14.8%	.	-26.6%	.	.
C=C1C2C[C@]3(C4CC5[C@@]6(C)CC[C@H](O)[C@@]5(C3CC2=O)C4[N+]([O-])(CC)C6)[C@@H]1O (some centres undefined)	0.7%	-6.7%	-3.4%	-6.9%	.	5.8%
CCN(CC)S(=O)(=O)c1ccc(NN=C(C#N)C#N)cc1	2.7%	-5.7%	14.1µM*	-11.0%	-54.6%	2.3%
O=C1CC(=O)N(c2ccc(Cl)cc2Cl)C(=O)N1	-9.7%	?	-10.0%	-10.5%	-0.2%[46.1 µM]	6.6%
COc1cc2c(cc1OC)-c1c(OC)c(OC)cc3c1C(C2)N(C)CC3 (centres undefined)	4.2%	?	-22.1%	-19.3%	10.2%[46.1 µM]	?
O=c1[nH]c(=O)n([C@H]2C[C@H](O)[C@@H](CO)O2)cc1/C=C/Br	-3.0%	-4.3%	-18.4%	-2.0%	?	3.0%
O=C(OCC(=O)N1CCN(c2ccccc2)CC1)c1cnc(Cl)c(Cl)c1	-10.0%	?	.	-7.1%	-17.8%	8.91µM*
c1ccc(NNc2ccccc2)cc1	.	.	4.2%	.	.	10µM*
Cc1ccc(NC(=O)c2cccn(Cc3ccccc3C)c2=O)c(C)c1	-6.3%	-6.0%	.	-14.4%	.	.
COc1ccc(N2C(=O)NC(=O)/C(=C\c3ccc([N+](=O)[O-])s3)C2=O)cc1	?	14.1µM*	.	?	-36.1%	39.8µM*
